KinaseGlo FLuc – counter-screen: inhibitors of Kinase-Glo firefly luciferase | Kinase-Glo luciferase, ATP luminescence, 8 min | Potency, µM (top dose mostly 38.3 µM), inactives show at the highest dose activity change, negative = inhibition, actives largely listed as inhibitors | 0.28% of 200,000 active | AID 1379; further: on the % scale 0 is the no-effect control and ±100 the full control effect; nearly all actives have a fitted effect of over 60% in size
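Substrate mix (final 50 mM imidazole pH 7.2, 50 mM KCl, 7 mM MgCl2, 10 uM ATP, 0.01% Tween 20, 0.05% BSA) plus pin-tool compound, then Kinase-Glo detection mix; 8 min ambient, luminescence read.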
Rab9 prom act – activators of Rab9 promoter; Huh7 Rab9 promoter-luciferase reporter, luminescence, 24 h; Potency, µM (highest dose often 9.22 µM), inactives show at the top dose activation, negative = inhibition, most hits filed as activators; 2.8% of 320,000 active; AID 485297; further: % of control where 0% means no effect; nearly all actives have a fitted effect of over 60% in size
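Cell-based reporter: Huh7 stable for Rab9 promoter-driven luciferase, plated in reduced-serum medium with 10% FBS at 1500 cells/well, compound-treated 24 h at 37 °C, luminescence read after 10 min reagent.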
FLuc counter – counter-screen for miR-21 project: firefly luciferase inhibitors or activators; P08659; purified FLuc, Km substrates, luminescence inhibition; Potency, µM (titrated, usually from 57.5 µM), inactives show at the top dose activity change, negative = inhibition, usual class: inhibitors; 6.9% of 360,000 active; AID 588342;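 further: plate controls were vehicle for no effect and reference inhibitor for full effect; nearly all actives have a fitted effect of over 55% in size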
Target sequence (P08659 whole entry, looked up): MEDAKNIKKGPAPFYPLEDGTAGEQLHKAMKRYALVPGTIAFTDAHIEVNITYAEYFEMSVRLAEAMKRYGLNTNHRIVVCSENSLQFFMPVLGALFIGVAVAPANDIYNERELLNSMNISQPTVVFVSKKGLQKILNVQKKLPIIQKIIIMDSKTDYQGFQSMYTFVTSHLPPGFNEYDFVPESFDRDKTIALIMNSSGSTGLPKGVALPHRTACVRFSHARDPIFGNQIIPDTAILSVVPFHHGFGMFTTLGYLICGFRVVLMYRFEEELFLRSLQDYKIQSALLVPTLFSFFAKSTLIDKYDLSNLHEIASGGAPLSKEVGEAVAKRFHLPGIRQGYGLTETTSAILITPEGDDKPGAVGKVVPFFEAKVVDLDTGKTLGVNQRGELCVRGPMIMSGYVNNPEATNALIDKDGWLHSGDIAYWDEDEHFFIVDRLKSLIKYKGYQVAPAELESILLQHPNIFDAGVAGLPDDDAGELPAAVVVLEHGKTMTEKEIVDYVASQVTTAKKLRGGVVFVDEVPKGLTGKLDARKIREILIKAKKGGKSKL
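Purified P. pyralis luciferase (10nM final) with 10uM D-luciferin and 10uM ATP (Km levels) in 50mM Tris acetate pH 7.5, 10mM Mg acetate, 0.01% Tween-20, 0.05% BSA; qHTS 6-point titration, ~60 µM downward; luminescence read.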
ELG1 genotox – genotoxicity induction in ELG1-luciferase HEK293T cells | 1.3% of 330,000 active | AID 504466 | Potency, µM (doses to about 46 µM), for inactives: at the top dose activity change, positive = activation, most hits filed as activators | HEK293T ELG1-luciferase reporter, luminescence, 16 h; further: % of control where 0% means no effect; nearly all actives have a fitted effect of over 60% in size
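Genotoxic stress is detected as increased luminescence from luciferase-tagged ELG1 in HEK293T cells, measured with ONE-Glo after a 16 hr treatment at 37 °C.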
SMN2 splice enh – SMN2 splice variant enhancement; 2.8% of 210,000 active; AID 1458; Potency, µM (titrated, usually from 46.1 µM), for inactives: at the highest dose activity change, positive = activation, actives largely listed as activators; HEK293 SMN2-luciferase splicing reporter, luminescence, 30-36 h; further: % of control where 0% means no effect; nearly all actives have a fitted effect of over 55% in size
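HEK293 cells carry an SMN2 […]–luciferase reporter in which exon 7 inclusion puts luciferase in frame. Cells were plated 10-12 h before compound addition, then incubated 30-36 h at 37C. ONE-Glo luminescence was read; sodium butyrate at 4.5 mM final served as control.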
NPC1 promoter act – activates the NPC1 promoter. Potency, µM (highest dose often 9.22 µM), for inactives: at the highest dose activation, most hits filed as activators. AID 485313. 2.4% of 320,000 active. Huh7 NPC1 promoter luciferase reporter, 24 h; further: % of control where 0% means no effect; nearly all actives have a fitted effect of over 60% in size
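Stable NPC1-promoter luciferase Huh7 line; cpd (DMSO) 24 h, 37 °C, 5% CO2; Amplite luciferase reagent 10 min RT; luminescence readout. qHTS format.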
* marks the source's active call; other numbers are inactive results; u = inconclusive; x = no result shown. Most compounds without a hit are left out; they make up all but 7.4% or so of the library. The call rests on the fitted dose curve; in most records, active means well fitted curve in the direction sought with a large enough effect; inconclusive means small, poorly fitted or top-dose-only effect, or another doubt; inactive means no such curve, though single readings can be large; an effect the other way counts as inactive or inconclusive. Potency means the concentration at half of the fitted maximal effect.

SMILES	KinaseGlo FLuc	Rab9 prom act	FLuc counter	ELG1 genotox	SMN2 splice enh	NPC1 promoter act
COc1ccc(NC(=O)c2ccccc2F)cc1Cl	-9%	2.2µM*	9.5µM*	9.2µM*	u	2.2µM*
CCCCCOc1ccc(CN2CCOCC2)cc1Cl	-3%	3.5µM*	6.7µM*	14µM*	u	3.2µM*
Cc1ccc(S(=O)(=O)NC(=O)Nc2ccc(N(C)C)cc2)cc1	x	u	24µM*	u	x	5%
Brc1ccc(-c2nc3ccccc3s2)s1	-29%	1.6µM*	1.1µM*	u	14µM*	u
COc1cc(NC(=O)Cc2noc3ccccc23)cc(OC)c1OC	x	x	-7%	x	x	x
O=C1CCC(=O)N1c1ccc(-c2nc3ccccc3s2)cc1	-24%	0.35µM*	0.54µM*	u	10µM*	0.45µM*
c1ccc(Cn2ccnc2-c2ccco2)cc1	-5%	10%	21µM*	u	15%	14%
COc1ccc(NC(=O)c2cccc(OC(F)F)c2)cc1Cl	-1%	2.2µM*	11µM*	5.8µM*	u	3.5µM*
Cc1cc(C(=O)Nc2ccc3ccccc3c2)oc1C	x	0.79µM*	2.1µM*	9.2µM*	x	0.63µM*
COc1ccc(/C=C/CN2CCC(CO)(Cc3ccccc3Cl)CC2)cc1	-7%	-1%	-1%	2%	-21%	3%
Brc1cc2c(cc1/C=N/Nc1nc3ccccc3s1)OCO2	-5%	u	-19%	18µM*	u	u
Cc1ccc(SCCSc2nc(C)cc(=O)[nH]2)cc1	x	u	5.4µM*	23µM*	x	u
O=C(NCC1COc2ccccc2O1)c1ccco1 (stereo not drawn)	-1%	10%	-2%	6%	x	3%
Cc1cc(C)nc(NC(=O)c2cc(-c3ccc(C)s3)nc3ccccc23)c1	-6%	-4%	u	-13%	-26%	-4%
CC1(c2ccccc2)NC(=O)N(CC(=O)NCC2CCCO2)C1=O (stereo not drawn)	x	-1%	6%	1%	x	-3%
Cc1cc(C)c2c(=O)n(CC(=O)Nc3ccc(Cl)cc3)sc2n1	x	2%	7.6µM*	0%	x	-1%
CC(Oc1ccc2c(c1)oc(=O)c1ccccc12)C(=O)NC(Cc1c[nH]c2ccc(O)cc12)C(=O)O (stereo not drawn)	x	0%	27µM*	5%	x	1%
CC1CCC2C(=O)N(c3cccc(C(=O)Nc4ccccc4Cl)c3)C(=O)C2C1 (stereo not drawn)	x	0%	-2%	-1%	x	-2%
CCS/C(N)=N/N=C/c1cc(C)ccc1O	-8%	u	0.95µM*	1.2µM*	11µM*	1.6µM*
CC(C)N(Cc1ccccc1)C(=O)c1nc(-c2ccc(Cl)cc2)n2c1CCCCC2	x	x	-14%	x	x	x
O=C(NC1CCCCC1)c1ccc(CSc2nc3cccnc3n2Cc2ccccc2F)cc1	x	x	-16%	x	x	x
C=CCN=c1scc(-c2ccc(F)cc2)n1/N=C/c1ccccn1	1%	u	13µM*	22%	400%	24%
O=C(O)COCC(=O)Nc1ccc2c(c1)oc1ccccc12	x	0%	17µM*	1%	x	-2%
Cc1ccc(C(=O)NCCN2CCOCC2)cc1	1%	5%	-9%	6%	0%	-2%
Cc1ccc(Nc2nc(-c3sc(NC(=O)c4cccc(Cl)c4)nc3C)cs2)cc1	-4%	3%	9.5µM*	-2%	-11%	-5%
SMILES	KinaseGlo FLuc	Rab9 prom act	FLuc counter	ELG1 genotox	SMN2 splice enh	NPC1 promoter act
c1ccc(-c2ncnc3cc4n(c23)CCC4)cc1	1%	-2%	-2%	-4%	-3%	-3%
CCc1ccc(NC(=O)c2cc(S(=O)(=O)N3CCCC3)ccc2F)cc1	x	x	-9%	x	x	x
Nc1cccn2c(-c3ccc(Cl)cc3)cnc12	-8%	3.5µM*	2.7µM*	u	11µM*	u
CN1CCN(c2ccccc2NC(=O)c2ccc(-c3ccccc3)cc2)CC1	3%	-10%	-9%	-14%	7%	0%
COc1ccc(C)c2sc(=NC(=O)c3ccc(C(C)=O)cc3)n(C)c12	x	0.5µM*	0.67µM*	u	x	0.56µM*
Clc1cccc(Cl)c1/C=C/c1nc2ccccc2[nH]1	-22%	4.5µM*	0.67µM*	u	11µM*	3.5µM*
O=Cc1c[nH]c2cccc(OCc3ccccc3)c12	x	30%	11µM*	11%	x	17%
COc1ccccc1C(=O)Nc1ccc(C(=O)OCc2cc(=O)n3nc(C4CC4)sc3n2)cc1	x	x	1%	x	x	x
CC(=O)N(C)c1ccc(NC(=O)/C=C/c2ccccc2Cl)cc1	-7%	u	6µM*	u	29%	29%
COCc1nc(-c2ccc(-c3ccc(OC)cc3)nc2OC)no1	2%	24%	u	12%	19%	13%
Cc1cccc(NS(=O)(=O)c2ccc(C)c(C(=O)N(C)C3CCN(C)CC3)c2)c1	x	-1%	-1%	0%	x	-1%
CCOC(=O)c1c(C)oc2nc(C)nc(NCCCN3CCN(c4cc(Cl)ccc4C)CC3)c12	x	x	-1%	x	x	x
Cc1ccc2cc3cc(C(=O)N(C)c4ccccc4C)oc3nc2c1	x	x	6.7µM*	x	16µM*	x
COc1ccc(NCC(=O)N/N=C/C=C/c2ccccc2[N+](=O)[O-])cc1	-2%	-2%	-17%	-5%	12%	-3%
COc1ccccc1Nc1cc(C(=O)NCc2cccnc2)c2ccccc2n1	x	4%	8.5µM*	0%	x	-2%

Screens from PubChem.
